High-throughput results from PubChem.
Rows were chosen to be rich in hits. Some 3.3% of all compounds tested hit in one or more screens of this group.
GAA850 FXN act = FXN promoter activators, primary screen, cell-based, luciferase luminescence, HEK293 lucGAA850 | HEK293 lucGAA850 FXN promoter luciferase reporter, 24 h; percent of 10 µM SAHA response | activation, % at 6 µM | 0.56% of 360,000 active | AID 540364, 2011;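 active means activation above the average of all compounds screened plus 3 SD, cutoff fixed separately per campaign, cut at about 7.5% in these data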
Statin myotox sup = suppressors of statin myotoxicity in C2C12 myotubes, primary screen, cell-based, single point, plate reader. C2C12 myotubes + simvastatin, ATP luminescence, 48 h; scaled: DMSO 0, geranylgeraniol control 100. rescue of ATP level, % at 7.49 µM. 0.78% of 330,000 active. AID 602340, 2012;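 active means mean ATP rescue above about 67%, or every replicate alone reaching that limit, limit read from the data, passing the limit was not always enough; inconclusive means no clear call, values can overlap the other calls; inactive means mean under the limit and some replicate under it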;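 further: myotubes were challenged with 10 µM simvastatin during compound exposure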
MITF TRPM1 HTS = activators of MITF-driven TRPM1 promoter reporter, primary screen, cell-based, SK-MEL-5, luciferase, single point; 0.75% of 300,000 active; activation, % at 12.5 µM; SK-MEL-5 TRPM1-promoter luciferase, 24 h; % of positive control, neutral wells = 0;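 active means mean activation of at least 80% with every replicate also reaching 80%; inconclusive means mean reaches 80% but some replicate falls short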
esBAF inh = Bmi1 luciferase reporter increase in mESCs, primary screen, esBAF inhibitor project, mouse ES cells, Bmi1 luciferase knock-in, single point. reporter increase, % at 12.5 µM. 2% of 350,000 active. 24 h; 100% = twice the neutral-well signal; in the data active means activation above about 40%; inconclusive means no clear call, values can overlap the other calls;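 further: a rise in the Bmi1 reporter signal indicates esBAF inhibition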
Wnt act = Wnt/beta-catenin pathway activators, primary screen, cell-based, plate reader, single point; Wnt/beta-catenin reporter cell assay, activator; activation, % at 9.35 µM; AID 743398, 2014; 1.2% of 300,000 active; in the data active means activation above about 30%, passing the limit was not always enough; inconclusive means no clear call, values can overlap the other calls
Of the large screens only hits and unclear results are named; the others gave an inactive call.

O=C(Nc1ccc(NC(=O)C2CCCCC2)nc1)c1cccs1	Wnt act 54.5 (no result: Statin myotox sup, esBAF inh)
O=C1c2ccccc2C(=O)N1CCCc1c[nH]c2ccccc12	none (no result: Statin myotox sup, esBAF inh, Wnt act)
CCC(=O)N[C@@H]1C=C[C@H](CC(=O)NCc2cc(F)cc(F)c2)O[C@H]1CO	none (no result: GAA850 FXN act, MITF TRPM1 HTS, Wnt act)
Cc1ccc([C@H]2C[C@@H](O)[C@H](n3cc(C4CC4)nn3)CN2Cc2cccs2)cc1	none (no result: MITF TRPM1 HTS)
Cc1cc(N2CCN(C(c3ccccc3)c3ccccc3)CC2)n2ncnc2n1	none (no result: MITF TRPM1 HTS, Wnt act)
NC(=O)c1ccc(-c2noc(-c3ccccc3F)n2)cc1	none
O=C(Nc1ccc(F)cc1)c1ccccc1	MITF TRPM1 HTS 104, esBAF inh 81
CSc1nnc2c(n1)c(C)nn2-c1cccc(C)c1	esBAF inh 45.3, Wnt act 37.5 (no result: MITF TRPM1 HTS)
O=C(NCCc1cccs1)C1CC(c2cccc(F)c2)=NO1 (stereo not given)	none
Cc1ccc2nc(-c3cccc(S(=O)(=O)N(C)C)c3)cn2c1	MITF TRPM1 HTS inconclusive, esBAF inh 83 (no result: Wnt act)
O=c1cc(/C=C/c2ccccc2)oc2ccccc12	Statin myotox sup 138, esBAF inh 59 (no result: Wnt act)
COc1ccc(-n2ncc3c(NCc4cccs4)ncnc32)cc1	MITF TRPM1 HTS inconclusive, esBAF inh 107
O=C(Nc1ccc(Cl)cc1)N[C@@H]1CC[C@@H](CCn2cc(C3(O)CCCC3)nn2)O[C@@H]1CO	none (no result: GAA850 FXN act, MITF TRPM1 HTS, Wnt act)
CCOC(=O)c1c(C)[nH]c(C(=O)COC(=O)C2CC(=O)N(Cc3ccccc3)C2)c1C (stereo not given)	Statin myotox sup 91.7 (no result: Wnt act)
COc1cc(C)c(C(C)C)cc1S(=O)(=O)NCCCn1ccnc1	Statin myotox sup 114.2
CCOC(=O)c1nn(-c2ccc(Cl)cc2)cc1O	MITF TRPM1 HTS 101, esBAF inh 65, Wnt act inconclusive
C[C@H](CO)N1C[C@H](C)[C@H](CN(C)Cc2ccccc2)Oc2ncc(-c3cccnc3)cc2C1=O	none (no result: GAA850 FXN act, MITF TRPM1 HTS, esBAF inh, Wnt act)
COc1ccc(-c2csc(N3CCSCC3)n2)cc1	esBAF inh 46.6, Wnt act inconclusive
O=C(C[C@H]1C=C[C@@H](NC(=O)Nc2ccc(F)cc2)[C@@H](CO)O1)NCCN1CCCC1	none (no result: GAA850 FXN act, MITF TRPM1 HTS, Wnt act)
Cc1ccc(S[C@@H](CCN2CC[C@H](C)CCC2=O)c2ccccc2)cc1	none
COc1ccc(NC2CC(=O)N(C(C)C)C2=O)cc1 (stereo not given)	esBAF inh 59.6
Fc1ccccc1CSc1ncnc2c1ncn2C1CCCCO1 (stereo not given)	MITF TRPM1 HTS 88.7, Wnt act 47.6
Cc1ccc(OCc2cc(C(=O)NCCn3cccn3)no2)cc1C	none
O=C(Cn1nnc(-c2ccncc2)n1)N(C1CCCCC1)C1CCCCC1	Statin myotox sup 124.2
CCN1C(=O)CSC1=Nc1ccc(C(=O)O)cc1	none
Cn1ccnc1SCC(=O)N1CCc2ccccc21	none
Cc1cccc(OCCn2c(=O)sc3ccccc32)c1	MITF TRPM1 HTS 91, esBAF inh 68 (no result: Wnt act)
CC(C)NC(=O)N(C)C[C@H]1Oc2cc(C#Cc3ccc(F)cc3)ccc2S(=O)(=O)N([C@H](C)CO)C[C@@H]1C	none (no result: GAA850 FXN act, MITF TRPM1 HTS, Wnt act)
C=CCn1c(SCC(=O)NC(N)=O)nnc1-c1cc2c(s1)CCC(CC)C2 (stereo not given)	none (no result: Statin myotox sup, esBAF inh)
CCC(CC)NC(=O)COC(=O)c1ccc(OCC(=O)Nc2ccccc2OC)c(OC)c1	Statin myotox sup 66.6
Cc1cccc(NC(=O)CC2CCC2)c1	none (no result: Wnt act)
O=C(C[C@@H]1C[C@@H]2c3cc(NC(=O)C4CCOCC4)ccc3O[C@@H]2[C@@H](CO)O1)NCC1CC1	none (no result: GAA850 FXN act, MITF TRPM1 HTS, Wnt act)
CN(C)c1ccc(/C=C(\C#N)c2ccccn2)cc1	none (no result: Statin myotox sup, esBAF inh, Wnt act)
C[C@@H]1CCCCO[C@@H](CN(C)CC2CCCCC2)[C@H](C)CN([C@@H](C)CO)C(=O)c2cc(NC(=O)Cc3ccccc3)ccc2O1	none (no result: GAA850 FXN act, Statin myotox sup, MITF TRPM1 HTS, Wnt act)
COc1ccc2sc(-c3ccccc3OC)c(-c3ccc(O)cc3)c2c1	Statin myotox sup 132
COc1ccc(OC)c(NC(=O)N2CCc3ccccc3C2)c1	none
COc1ccccc1-c1cn(CC[C@H]2CC[C@H](NC(=O)c3cnccn3)[C@H](CO)O2)nn1	none (no result: GAA850 FXN act, MITF TRPM1 HTS, Wnt act)
C[C@H]1CN([C@@H](C)CO)C(=O)Cc2cc(NC(=O)Nc3ccc4c(c3)OCO4)ccc2O[C@H]1CN(C)C(=O)Nc1ccccc1	none (no result: GAA850 FXN act, MITF TRPM1 HTS, Wnt act)
